# Test results taken from PubChem BioAssay AID1347074 (Center for Chemical Genomics, University of Michigan, 2019).
# Out of some 47,000 compounds screened, about 2,800 (6%) were called active. This excerpt belongs to a sample that is enriched for actives. Values without a mark were called inactive. Rule as the data show it: active = z-score above about 3 (passing the limit was not always enough); inactive = the rest.
# Target: Endoribonuclease Dicer (Homo sapiens) (UniProt Q9UPY3)
# Test: Dicer cleavage of pre-miR-21 blockers – biochemical, cat-ELCCA, chemiluminescence, primary screen (AID 1347074);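 also: plate controls were vehicle for no effect and no enzyme for full effect; higher signal means more uncleaved substrate so more Dicer inhibition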
# Conditions: cat-ELCCA pre-miR-21 Dicer processing, at 25 µM, active compounds read high
# Chain of Endoribonuclease Dicer (Homo sapiens) (Q9UPY3 whole entry, looked up): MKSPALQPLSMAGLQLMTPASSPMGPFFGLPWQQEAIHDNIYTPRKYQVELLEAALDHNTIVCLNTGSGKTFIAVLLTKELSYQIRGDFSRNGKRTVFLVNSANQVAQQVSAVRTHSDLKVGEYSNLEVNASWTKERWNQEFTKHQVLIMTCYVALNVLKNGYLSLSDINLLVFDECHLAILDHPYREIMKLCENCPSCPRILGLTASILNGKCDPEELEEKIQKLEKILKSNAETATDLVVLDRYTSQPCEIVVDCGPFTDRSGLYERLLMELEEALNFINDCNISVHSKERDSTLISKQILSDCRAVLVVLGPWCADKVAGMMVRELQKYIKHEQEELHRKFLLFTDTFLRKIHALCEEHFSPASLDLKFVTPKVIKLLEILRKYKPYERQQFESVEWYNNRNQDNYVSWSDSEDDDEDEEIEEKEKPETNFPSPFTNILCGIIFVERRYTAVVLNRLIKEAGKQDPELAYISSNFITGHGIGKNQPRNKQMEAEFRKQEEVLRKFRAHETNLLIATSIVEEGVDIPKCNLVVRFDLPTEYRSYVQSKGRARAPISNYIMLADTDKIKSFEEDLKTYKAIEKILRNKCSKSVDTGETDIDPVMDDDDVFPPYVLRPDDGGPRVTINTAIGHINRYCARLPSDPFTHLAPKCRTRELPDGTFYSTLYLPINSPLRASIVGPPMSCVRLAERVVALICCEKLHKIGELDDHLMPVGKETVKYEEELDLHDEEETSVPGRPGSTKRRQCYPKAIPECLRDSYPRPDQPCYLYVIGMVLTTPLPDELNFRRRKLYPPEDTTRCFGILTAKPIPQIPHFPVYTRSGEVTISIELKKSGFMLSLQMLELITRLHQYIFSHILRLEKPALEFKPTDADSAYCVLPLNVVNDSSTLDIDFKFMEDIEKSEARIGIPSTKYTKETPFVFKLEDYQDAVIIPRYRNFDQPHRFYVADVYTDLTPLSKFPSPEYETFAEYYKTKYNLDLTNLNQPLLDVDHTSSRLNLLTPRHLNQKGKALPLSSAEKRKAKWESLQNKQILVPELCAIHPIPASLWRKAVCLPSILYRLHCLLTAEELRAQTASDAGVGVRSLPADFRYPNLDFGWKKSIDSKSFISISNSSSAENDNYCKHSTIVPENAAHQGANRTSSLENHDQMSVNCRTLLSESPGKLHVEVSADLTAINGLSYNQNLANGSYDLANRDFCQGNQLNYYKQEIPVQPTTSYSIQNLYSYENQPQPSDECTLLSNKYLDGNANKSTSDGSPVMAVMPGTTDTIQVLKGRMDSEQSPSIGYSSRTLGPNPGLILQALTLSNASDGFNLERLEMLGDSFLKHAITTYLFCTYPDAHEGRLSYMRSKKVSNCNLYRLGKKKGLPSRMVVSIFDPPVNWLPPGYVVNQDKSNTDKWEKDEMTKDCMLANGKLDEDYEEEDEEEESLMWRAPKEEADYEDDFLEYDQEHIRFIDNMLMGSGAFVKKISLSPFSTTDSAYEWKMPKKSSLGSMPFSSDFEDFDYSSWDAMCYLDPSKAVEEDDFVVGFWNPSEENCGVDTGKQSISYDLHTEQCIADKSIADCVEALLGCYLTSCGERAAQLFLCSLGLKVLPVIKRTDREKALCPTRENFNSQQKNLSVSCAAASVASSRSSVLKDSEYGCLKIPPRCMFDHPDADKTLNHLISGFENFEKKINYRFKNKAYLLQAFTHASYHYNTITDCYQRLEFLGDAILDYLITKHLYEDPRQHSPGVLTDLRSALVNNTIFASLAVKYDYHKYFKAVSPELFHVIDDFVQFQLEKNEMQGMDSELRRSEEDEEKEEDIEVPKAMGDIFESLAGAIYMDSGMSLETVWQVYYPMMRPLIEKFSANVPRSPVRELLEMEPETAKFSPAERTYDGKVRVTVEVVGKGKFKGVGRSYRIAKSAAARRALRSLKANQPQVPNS
row,Compound,z-score
1,CCN1C(=O)C2(/C(=C(/O)c3ccccc3)C(=O)C(=O)N2CCCOC)c2ccccc21 (stereo not given),3.53 (active)
2,CCCc1cc(=O)oc2c1c(C)nn2-c1cccc(Cl)c1,-1.83
3,Cn1c2c(c(=O)n(C)c1=O)C(c1ccc(F)cc1)C1=C(N2)c2ccccc2C1=O (stereo not given),1.52
4,FC(F)(F)c1cccc(NC(=S)NNc2nccc(C(F)(F)F)n2)c1,3.39 (active)
5,CC(C)(C)n1cnnc1Sc1ccc([N+](=O)[O-])cn1,2.43
6,CN(C)S(=O)(=O)N(CC(=O)NC1CC2CCC1C2)c1ccccc1 (stereo not given),-1.13
7,CCOC(=O)C1Cn2c(nc3c(c2=O)C(C)(CC)Cc2ccccc2-3)S1 (stereo not given),3.52 (active)
8,O=C(NC1(NCc2ccc(Cl)cc2)C(=O)c2ccccc2C1=O)c1ccc(C(F)(F)F)cc1,0.41
9,COc1ccccc1N1CCN(S(=O)(=O)c2ccc(Br)cc2)CC1,1.29
10,Cc1ccc(C2CC(C(F)(F)F)n3ncc(C(=O)N(C)Cc4cn(C)nc4C)c3N2)cc1 (stereo not given),-1.27
11,O=C(Nc1cc(C(F)(F)F)cc(C(F)(F)F)c1)c1csc([N+](=O)[O-])c1,1.87
12,Cc1cc(C)cc(Oc2coc3cc(OCC(=O)OC(C)C)ccc3c2=O)c1,0.93
13,COc1cccc(-c2nc(-c3cc4cc(C)ccc4[nH]c3=O)no2)c1,0.33
14,CCn1c(C(O)c2ccc(C(C)C)cc2)nc2ccccc21 (stereo not given),1.03
15,O=C1C(=O)N(c2cccnc2)C(c2ccc(Br)cc2)/C1=C(\O)c1ccc(Cl)cc1 (stereo not given),0.32
16,Nc1n[nH]c2c1CSc1ccc(Cl)cc1-2,-4.16
17,N#C/C(=C\N1CCOCC1)S(=O)(=O)Cc1ccc(Cl)cc1,-1.52
18,CCOC(=O)c1cc(Sc2ccccc2)cc(C(=O)OCC)n1,-0.71
19,CCc1ccnc(NC(=O)Nc2ccc(OCc3ccccc3)cc2)c1,0.13
20,NC1=NC(c2cc(F)cc(F)c2)n2c(nc3ccccc32)N1 (stereo not given),-1.88
21,CC(C)(C)C(=O)Nc1ccncc1C(=O)O,-4.04
22,C=CCOc1ccc2c(=O)cc(C(=O)OCC)oc2c1,-0.35
23,CCOC(=O)c1cc(CC)sc1NC(=O)c1cccc(C(F)(F)F)c1,0.82
24,COc1cccc(/C=N/NC(=S)Nc2cc(C(F)(F)F)cc(C(F)(F)F)c2)c1O,5.84 (active)
25,CCOc1ccc(-c2cc(O)cc3sc(=O)oc23)cc1,5.74 (active)

row,Compound,z-score
1,O=C(CSc1nc2ccccc2nc1N1CCCC1)NCc1cccs1,3.04 (active)
2,O=C1c2ccccc2C(=O)C1c1ccccc1F,20.4 (active)
3,COc1c(Br)cc([N+](=O)[O-])c(OC)c1C(N)=O,-0.32
4,CNC(=O)CSc1nc2ccccc2[nH]1,1.43
5,NC(=O)c1c(NC(=O)c2sc3cc(Cl)ccc3c2Cl)sc2c1CCC2,0.57
6,COc1ccc(O)c(C2=NN3C(C2)c2cccc(OC)c2OC3c2ccccc2)c1 (stereo not given),1.51
7,CNC(=O)NC(=O)CSc1ncnc2sc(-c3ccccc3)cc12,-1.14
8,COc1ccc(-c2cn3ccc(C)cc3n2)cc1F,3.54 (active)
9,c1ccc(-c2oc3ncn4nc(-c5ccccn5)nc4c3c2-c2ccccc2)cc1,-0.36
10,COC(=O)c1c(NC(=O)COc2ccccc2)sc2c1CCCC2,0.4
11,Cc1ccc(-c2nc3ccccc3[nH]2)cc1N,0.04
12,COc1ccc(-c2csc3nc(-c4ccccc4F)oc(=O)c23)cc1OC,0.98
13,Cc1cc(C)c2c(c1)-c1cc(C)nn1C(c1ccc(O)cc1)N2 (stereo not given),2.1
14,Clc1ccc(CNc2nc3ccccc3n2CCN2CCOCC2)cc1,3.51 (active)
15,Oc1ccccc1C1=NN2C(C1)c1cc(Br)ccc1OC2c1ccncc1 (stereo not given),12.7 (active)
16,CC1=C(C(=O)OCc2ccccc2)C(c2ccc3c(c2)OCO3)C2=C(CC(c3cccs3)CC2=O)N1 (stereo not given),3.65 (active)
17,COc1cc(OC)cc(-c2nc3n(n2)C(c2ccc(OC)c(OC)c2)C2=C(CC(C)(C)CC2=O)N3)c1 (stereo not given),0.99
18,CCOC(=O)c1c(NC(=O)c2sc3nc(C)cc(COC)c3c2N)sc2c1CCCC2,-1.64
19,COc1cc(O)ccc1C1Nc2c(C)cc(C)cc2-c2cc(C)nn21 (stereo not given),2.86
20,COc1ccc2c(c1)CCCC2=Nc1ccccc1C(F)(F)F,4.81 (active)
21,COC(=O)c1sccc1Oc1ccc(Cl)cc1[N+](=O)[O-],-0.2
22,CC(=O)Nc1ccc(C(=O)CSc2nc3nc(C)cc(C)c3c(=O)[nH]2)cc1,-0.34
23,O=C(CSc1nc(-c2ccc(F)cc2)cc(C(F)(F)F)n1)N1CCOCC1,-0.77
24,CCCc1nnc2n1Nc1nc3ccccc3nc1S2,0.21
25,O=C(CSc1nc2ccccc2nc1N1CCCC1)N1CCN(c2ccccc2)CC1,1.57

row,Compound,z-score
1,CC1(C)CC2(CC(C)(c3csc(Nc4ccccc4)n3)OC2=O)C(=O)O1 (stereo not given),1.11
2,O=C(Nc1cccc(F)c1)c1sc2ccccc2c1Cl,4.06 (active)
3,Cc1ccc(O)c(-c2cnc3ccccc3n2)c1,-1.69
4,COCCCNC(=O)Cn1cc(C(=O)C2CC2)c2ccccc21,1.99
5,Cc1ccc(C2Nc3nonc3NC3=C2C(=O)CC(C)(C)C3)cc1 (stereo not given),-0.08
6,Cc1nc(-c2ccc(C(F)(F)F)cc2)[nH]c(=O)c1Oc1ccc(Cl)cc1Cl,0.23
7,CCN1/C(=C\C=C\c2scc[n+]2CC)Sc2c1ccc1ccccc21,-2.64
8,Cc1nc(N/N=C2\CCCc3ccccc32)sc1C,0.78
9,Cc1ccc(S(=O)(=O)Nc2cccc(-c3cn4ccccc4n3)c2)cc1C,5.71 (active)
10,Cc1ccc(-c2nnc(N3CCOCC3)c3ccccc23)cc1S(=O)(=O)N1CCCCC1,-4.68
11,COc1cccc2c1OC(c1ccccc1F)N1N=C(c3ccccc3O)CC21 (stereo not given),5.58 (active)
12,COC(=O)c1ccc(C2Nc3ccccc3NC3=C2C(=O)CC(c2ccccc2)C3)cc1 (stereo not given),3.94 (active)
13,CC(C)(C)NC(=O)c1nn2c(C(F)(F)F)cc(-c3ccccc3)nc2c1Cl,-0.55
14,O=C(Cn1nnc(-c2ccccc2Oc2ccc(Cl)cc2Cl)n1)NNC(=S)Nc1ccccc1C(F)(F)F,4.43 (active)
15,COCCOC(=O)C1=C(C)NC2=C(C(=O)CC(C)(C)C2)C1c1ccc(Br)cc1 (stereo not given),-0.9
16,COc1cc(OC)cc(-c2nc3n(n2)C(c2cccc(OC)c2OC)C2=C(CCCC2=O)N3)c1 (stereo not given),-0.15
17,CSC(=NCc1ccco1)Nc1ccc(Cl)cc1,2.16
18,c1ccc(-c2cc(-c3ccccc3)[nH]n2)cc1,0.74
19,Cc1ccc(-n2nnnc2-c2ccc(Cl)c(Cl)c2)c(C)c1,-1.31
20,CC(C)C(=O)NNc1ncc(C(F)(F)F)cc1Cl,0.4
21,Cc1oc(C(C)(C)C)cc1C(=O)Nc1ccc(SCc2cccc(Cl)c2F)cc1,-1.58
22,COC(=O)c1ccccc1N(C)C(=O)c1cc(OC)c(OC)c(OC)c1,-0.98
23,C=CCN(C(=O)c1ccccc1Cl)c1ccccc1C(=O)NCC(=O)OCC,-0.79
24,O=C1Nc2ccccc2C12NNC(=S)NN2,8.53 (active)
25,CCOC(=O)c1c(N/N=C\c2ccccc2O)n[nH]c1C,1.01

row,Compound,z-score
1,CC1=C(C(N)=O)C(c2ccc(F)cc2)n2nnnc2N1 (stereo not given),-0.27
2,CCCc1nnc(N2C(=O)c3oc4ccc(F)cc4c(=O)c3C2c2ccc(OC)cc2)s1 (stereo not given),1.52
3,CC(C)Oc1ccc(C2N3CC4(C)CN2CC(C)(C3)C4)cc1 (stereo not given),2.35
4,O=C(CSc1nc2ccccc2nc1N1CCOCC1)Nc1ccccc1,1.99
5,Cc1cc(C)c2c(n1)sc1c(=O)n(/N=C/c3ccc4c(c3)OCO4)c(C)nc12,-0.06
6,Cc1nc2ccccc2n1CCOc1ccc(Cl)cc1,0.74
7,Cc1ccc(NC(=O)C/C(N)=N/O)cc1Cl,1.48
8,Cc1nc2cc(NCc3ccccn3)ccc2n1C,3.02 (active)
9,CC1(C)S[C@@H]2[C@H](NC(=O)COc3ccccc3)C(=O)N2C1C(=O)O (stereo not given in full) (tested in a mixture with another compound),-0.17
10,CCOC(=O)c1sc(SC)c2c1-c1ccccc1N(C)S2(=O)=O,-1.61
11,CCOC(=O)c1c(C)oc2ccc(OCc3ccc(C(=O)OC)cc3)cc12,0.32
12,Cc1cccc(NC(c2cccc(F)c2)c2ccc3ccc(C)nc3c2O)n1 (stereo not given),0.62
13,COCCCNc1nc(-c2ccccc2)cs1,1.18
14,O=C(Nc1ccccc1)Nc1ccc(C(F)(F)F)cn1,0.31
15,COC(=O)c1ccc(/C=C/c2nc3cc(C)c(C)cc3o2)cc1,-0.26
16,Cc1noc(C)c1S(=O)(=O)N(C)C1CCCCC1,0.73
17,CN1C(=O)C2(/C(=C(/O)c3ccc(Cl)cc3)C(=O)C(=O)N2CC2CCCO2)c2ccccc21 (stereo not given),0.79
18,Cc1cccc(C)c1NC(=S)N1CCc2ccccc2C1,-2.91
19,CCOC(=O)c1c(C)[nH]c(=O)c([N+](=O)[O-])c1O,0.2
20,O=C(NCc1ccc2c(c1)OCO2)c1ccc(Cn2cc(Cl)cn2)cc1,1.8
21,COc1ccc(-c2noc(-c3ccc(Br)cc3)n2)cc1,1.15
22,CCc1ccc(S(=O)(=O)Nc2cc(Cl)c3oc(=O)sc3c2)cc1,14.8 (active)
23,O=C(O)/C=C/C(=O)N1CCN(c2nccc(C(F)(F)F)n2)CC1,0.2
24,Fc1ccc(-c2cc3ncc4c(n3n2)-c2cc(F)ccc2OC4)cc1,-1.86
25,Cc1cc(C)c(C(=O)NC(=O)Nc2c(Cl)cc(Cl)cc2Cl)c(C)c1,0.37
